High-throughput results deposited in PubChem by National Center for Advancing Translational Sciences (NCATS).
Most compounds without a hit are left out; they make up all but 19% or so of the library.
Lassa entry inh: Lassa virus entry inhibition | Lassa virus pseudotype entry inhibition, cell reporter | Potency, µM (highest dose often 37.9 µM), without a hit: top-dose activity change, negative = inhibition, actives largely listed as inhibitors | 300,000 compounds, 1.2% hits; calls by dose curve; tested in HEK293 cells; note: potency is the fitted concentration of half-maximal effect; % is set by controls: 0 for no effect and ±100 for the full control effect; nearly all actives have a fitted effect of over 50% in size
Cycloheximide cs: affects cycloheximide protein synthesis inhibition readout, counter-screen | cell reporter, cycloheximide protein synthesis inhibition counterscreen | max response, % | 300,000 compounds, 12% hits | AID 2314; in the data active = max response mostly above about 13%, no sharp cut-off; inactive = mostly below about 14%; note: read at 38.3 µM for the half of the compounds with a filed dose; 0% is about no effect
Shiga toxin inh: Shiga toxin inhibition; Vero cells, Shiga toxin protein synthesis inhibition reporter; inhibition, % at 38.7 µM; 290,000 compounds, 9.2% hits; AID 2315; in the data active = inhibition mostly above about 28%, no sharp cut-off; inactive = mostly below about 43%; note: 0% is about no effect
MARV entry inh: Marburg virus entry inhibition. 300,000 compounds, 1.8% hits. Potency, µM (highest dose often 37.8 µM), without a hit: at the highest dose activity change, negative = inhibition, actives largely listed as inhibitors. Marburg virus pseudotyped entry inhibition, cell reporter; calls by dose curve; tested in HEK293 cells; note: potency is the fitted concentration of half-maximal effect; % is set by controls: 0 for no effect and ±100 for the full control effect
Pf growth 48h: P. falciparum growth inhibition at 48 hours (one generation) | Potency, µM (series often up to 28.7 µM), without a hit: at the top dose activity change, negative = inhibition, most hits filed as inhibitors | AID 504832 | 310,000 compounds, 5.9% hits | P. falciparum luciferase growth in erythrocytes, 48 h; note: potency is the fitted concentration of half-maximal effect; % is set by controls: 0 for no effect and ±100 for the full control effect
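Firefly luciferase activity from engineered P. falciparum reports growth; inhibitors lower the luminescent signal. Cultures contained 2% hematocrit erythrocytes at 0.1% final parasitemia.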
Pf growth 96h: P. falciparum growth inhibition at 96 hour, primary screen for plastid delayed-death inhibitors | P. falciparum luciferase reporter growth, 96 h | Potency, µM (highest dose often 28.7 µM), for the others: top-dose activity change, negative = inhibition, usual class: inhibitors | 320,000 compounds, 6.9% hits; note: potency is the fitted concentration of half-maximal effect; % is set by controls: 0 for no effect and ±100 for the full control effect
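96 h incubation, 37 C, 5% CO2, of luciferase-reporter P. falciparum-infected RBCs (2% hematocrit, 0.05% parasitemia final) with test compounds; endpoint luminescence.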
The depositor's hits bear a star; ? = inconclusive; nt = no result shown; ! = a repeat was not active; [ ] = another dose, or the depositor's remark. Unless noted, calls come from the whole dose curve; as a rule, active = well fitted inhibition curve with a large enough effect; inconclusive = small, poorly fitted or top-dose-only effect, or another doubt; inactive = no such curve, though single readings can be large or run the other way.

SMILES	Lassa entry inh	Cycloheximide cs	Shiga toxin inh	MARV entry inh	Pf growth 48h	Pf growth 96h
c1ccc(-c2nn3c(-c4ccccc4)nnc3s2)cc1	-1%	10	-9	5%	8%	-11%
O=C1/C(=C/c2ccc([N+](=O)[O-])cc2)CCc2ccccc21	nt	71*	127*	nt	265%	210%
Fc1ccc(CNCc2ccccc2Cl)cc1	8%[46.1 µM]	14	24	-13%[46.1 µM]	3%	20%
COC(=O)C1=C(c2ccc(Cl)c(C(F)(F)F)c2)C[C@@H]2CC[C@H]1N2C(=O)NCc1ccco1	nt	nt	nt	nt	?	8.3µM*
CCN(CC(=O)NC1CC1)S(=O)(=O)c1ccc(C)cc1	0%[46.1 µM]	-3	-3	3%[46.1 µM]	?	-26%
CCN1C(=O)C(C(=O)Nc2ccc(OC)cc2)C2CC1(C)Oc1ccccc12 (stereo not given)	16%	14	46*	-13%	?	15%
O=C(CCl)NCc1cc(-c2ccc(Cl)cc2)no1	?	16*	29	?	2.1µM*	2.9µM*
COc1cc(/C=C(\C#N)C(=O)NCC2CCCO2)ccc1OCC(N)=O (stereo not given)	?	2	-1	12%[46.1 µM]	-12%	23%
C(=C\c1ccccc1)/CN1CCN(C(c2ccccc2)c2ccccc2)CC1	15µM*!	-2	11	21µM*!	-8%	4%
COC(=O)C1=C(c2ccc(F)cc2F)C[C@@H]2CC[C@H]1N2C(=O)NCCCOC(C)C	nt	nt	nt	nt	-11%	?
COc1ccc(-c2csc(NC(=O)c3cccc(S(=O)(=O)N4CCN(C)CC4)c3)n2)cc1	?	7	10	?	?	12µM*
Cc1cc(NC(=O)CSc2nc3ccccc3n2CCC#N)no1	-15%	-1	12	-15%[46.1 µM]	23%	9%
Cc1ccc(OCc2cc(C(=O)NCC(C)(C)N3CCOCC3)no2)cc1C	?	-2	-20	-24%[46.1 µM]	?	-15%
C=CCNC(=O)NC(=S)c1ccccc1	3%	23*	24	29%	18%	7%
COC(=O)CSc1ccc2nnc(-c3ccc(OC)c(OC)c3)n2n1	-13%	-6	-16	2%	9%	45%
CCOC(=O)c1[nH]ncc1CN1CCCC(C(=O)c2cc(Cl)ccc2OC)C1 (stereo not given)	nt	1	-10	nt	-10%	?
CCN(CC)C(=O)c1ccc(NC(=O)c2cccc(C(F)(F)F)c2)cc1	-3%[46.1 µM]	3	15	3%[46.1 µM]	?	?
CCOc1ccc(-c2cc(CCCC(=O)NCc3cccnc3)no2)cc1	-29%	51*	65*	5%	22%	7%
CC(=O)N1CCCC(C(=O)c2ccc(Oc3ccccc3)cc2)C1 (stereo not given)	1%[46.1 µM]	34*	57*	?	-18%	?
COc1cc(CCCN2C(=O)C(=O)NC[C@@H]2c2ccccc2)cc(OC)c1OC	nt	-2	9	nt	5%	5%
CCOC(=O)C1=C(C)N(c2ccccc2)C(=O)NC1c1cccc([N+](=O)[O-])c1 (stereo not given)	5%	-3	-12	-10%	?	?
COc1ccccc1OCc1nc2ccccc2n1C	-6%[46.1 µM]	51*	134*	8%[46.1 µM]	103%	?
CC(=O)N/N=c1\sc2ccccc2n1C	8%	1	29	15%[46.1 µM]	-8%	?
COc1ccc(CNC(=O)C/C(C)=N/NC(=O)c2ccc(OC)cc2OC)cc1	0%	14	47*	11%[46.1 µM]	4%	-2%
CCC(Sc1nc2ccccc2c(=O)[nH]1)C(=O)Nc1ccc(C(C)=O)cc1 (stereo not given)	20%	32*	59*	18%[46.1 µM]	68%	8%
SMILES	Lassa entry inh	Cycloheximide cs	Shiga toxin inh	MARV entry inh	Pf growth 48h	Pf growth 96h
COc1ccc(C(CNC(=O)Cc2ccc(Cl)c(Cl)c2)N2CCCCC2)cc1 (stereo not given)	-12%	-1	-4	?	?	2.1µM*
Cc1onc(-c2ccccc2Cl)c1C(=O)N1CCC(C)CC1	-15%	-7	-7	1%[46.1 µM]	15%	-6%
O=C(NCc1ccc(Cl)cc1)c1ccc2c(c1)NC(=O)C(CS(=O)(=O)Cc1ccccc1Cl)N2 (stereo not given)	-6%[46.1 µM]	nt	nt	nt	nt	nt
COc1cc(CNC(=O)CCCC/C=C\C(C)C)ccc1O	nt	-8	-14	nt	nt	nt
Cc1ccc(-n2c(-c3ccccc3)c[n+]3c2CCc2ccccc2-3)c(C)c1	1µM*	2	2	?	0.93µM*	0%
Cc1cc(Cl)ccc1NC(=S)NCc1ccc(Cl)cc1	-3%	-1	10	0%[46.1 µM]	?	-9%
Cc1ccc(NC(=O)c2ccc(NC3=NC4CS(=O)(=O)CC4S3)cc2)cc1 (stereo not given)	nt	1	-1	nt	1%	7%
O=C(O)C1CCN(C(=O)c2ccccc2N2C(=O)[C@@H]3Cc4c([nH]c5ccccc45)C(c4cccc(Cl)c4)N3C2=O)CC1 (stereo not given in full)	nt	-3	-6	nt	?	9.3µM*
Cc1cc(/C=C2\SC(=S)NC2=O)c(C)n1-c1cccc(O)c1	nt	41*	64*	nt	182%	266%
N#CCCSCc1ccc2oc(C(=O)O)cc2c1	3%	-1	0	2%	0%	nt
CN(C(=O)c1ccc(NC(=O)Cc2cccc(NC(=O)C3CCCN(C(=O)C4CCCC4)C3)c2)cc1)C1CCCC1 (stereo not given)	nt	nt	nt	nt	12µM*	3.7µM*
COc1cc(C2Sc3ccccc3NC3=C2C(=O)OC3)cc(OC)c1OC (stereo not given)	-24%	-6	-11	?	?	-6%
CN(Cc1cnn(C)c1)Cc1nc(COc2ccccc2)no1	-5%	14*	33	23%[46.1 µM]	41%	-18%
Cc1cccc(-c2nc(S(=O)(=O)c3ccc(F)cc3)c(NCCCN3CCOCC3)o2)c1	?	-2	13	?	?	13µM*
CC(C)Oc1cccc(C(=O)C2CCCN(Cc3cccn3-c3cccnc3)C2)c1 (stereo not given)	nt	2	-21	nt	?	12µM*
O=C(Nc1ccc(Cl)cc1)N1CCOC12CCC1(CC2)OCCO1	2%	14	26	13%[46.1 µM]	45%	70%
COc1ccc(C(=O)NC(=S)Nc2ccc([N+](=O)[O-])cc2C)cc1OC	-1%	-2	-4	-19%	19%	31%
C/C(=N\Nc1nc(-c2ccccn2)nc2ccccc12)c1ccc(F)cc1	nt	-2	2	nt	?	-33%
O=C(/C=C/c1ccccc1Cl)NC1CCCCC1	nt	33*	27*	nt	-17%	16%
CCOC(=O)c1c(C)n(C)c2ccc(OCC(N)=O)cc12	nt	2	9	nt	3%	10µM*
Cc1ccccc1OCC(=O)NCCC(=O)O	10%	-3	6	10%	29%	nt
CN(/N=C/c1c[nH]c2ccccc12)c1cnn(-c2ccc(F)c(Cl)c2)c(=O)c1Cl	-19%	-5	14	6%	nt	-18%
COc1cc2c3c(c1)C1(C(=O)N3C(C)(C)C=C2C)C(C#N)=C(N)Oc2cc(O)ccc21 (stereo not given)	-9%	1	11	1%	?	nt
Cc1c(C)c2ccc(OC3CCCCC3=O)cc2oc1=O (stereo not given)	13%	24*	26	4%[46.1 µM]	22%	?
